The results in this text go back to the supplement of paper PMC3545927.

The target of the assay is furin, P09958. The experiment in a line: furin cleavage Z-score vs untreated control; higher = more cleavage, active = 3.5 or more, inactive = 1 or less, 8 variable residues between constant flanks. Put shortly: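 Reactions of 0.01 ml ran for 7.5, 15 or 30 min in 50 mM HEPES pH 7.5 with CaCl2 and NaCl, at 1:10 enzyme:substrate. In them, purified furin acted on bead-held 8-mer peptides fused to a cDNA oligonucleotide. The cleavage Z-score was obtained by lowess-adjusting log sequencing counts of released DNA against furin-free reactions and scaling by median absolute deviation.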
Chain of furin, P09958 (P09958 whole entry, the tested form may be a part): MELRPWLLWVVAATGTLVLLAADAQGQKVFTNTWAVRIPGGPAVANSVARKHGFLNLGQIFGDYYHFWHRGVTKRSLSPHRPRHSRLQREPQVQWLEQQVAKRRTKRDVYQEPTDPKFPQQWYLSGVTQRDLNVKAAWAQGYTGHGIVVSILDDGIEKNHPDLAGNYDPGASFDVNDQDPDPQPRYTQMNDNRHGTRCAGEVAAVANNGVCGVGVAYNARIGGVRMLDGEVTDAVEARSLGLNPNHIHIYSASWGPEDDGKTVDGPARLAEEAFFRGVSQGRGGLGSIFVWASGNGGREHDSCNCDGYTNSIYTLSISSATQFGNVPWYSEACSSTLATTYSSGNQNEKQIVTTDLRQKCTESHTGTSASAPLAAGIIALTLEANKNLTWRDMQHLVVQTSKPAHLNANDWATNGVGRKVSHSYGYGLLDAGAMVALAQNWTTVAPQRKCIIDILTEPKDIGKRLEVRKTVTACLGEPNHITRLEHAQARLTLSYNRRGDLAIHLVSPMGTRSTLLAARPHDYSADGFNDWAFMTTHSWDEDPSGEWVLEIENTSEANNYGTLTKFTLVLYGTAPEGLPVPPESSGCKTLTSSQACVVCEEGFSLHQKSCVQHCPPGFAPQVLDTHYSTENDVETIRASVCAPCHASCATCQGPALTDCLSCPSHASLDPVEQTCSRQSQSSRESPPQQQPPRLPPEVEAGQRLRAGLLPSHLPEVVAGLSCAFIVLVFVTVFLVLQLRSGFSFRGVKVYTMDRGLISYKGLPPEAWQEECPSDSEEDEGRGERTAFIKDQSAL

The list shows a part of the results. How many sequences the whole screen found active is unknown.

With CAEVVTSYWVAGNASASA [HC2209], the “furin cleavage Z-score” value reads like this: (7.5 min) -1.41 (inactive); (15 min) -1.3 (inactive); (30 min) -1.27 (inactive).
As for CADLVGWPAPAGNASASA [HC714], the “furin cleavage Z-score” value is -0.648 (inactive) (7.5 min), -0.464 (inactive) (15 min) and -1.65 (inactive) (30 min).
Taken in the same sequence, the figures for CAYHVTNDCPAGNASASA [HC261] were -0.934 (inactive), -0.574 (inactive) and -0.88 (inactive).
As for CAKKWRMKREAGNASASA [FS-809], the “furin cleavage Z-score” value is 12.2 (active) (7.5 min), 12.8 (active) (15 min) and 10.8 (active) (30 min).
Taken in the same sequence, the figures for CAGRLRPLRDAGNASASA [FS-164] were 6.08 (active), 7.11 (active) and 5.86 (active).
Taken in the same sequence, the figures for CAAFGRRRRDAGNASASA [FS-639] were 6.8 (active), 6.94 (active) and 5.25 (active).
CALQGRSSRDAGNASASA [FS-357]: the “furin cleavage Z-score” value was 0.94 (inactive) (7.5 min), 1.14 (15 min) and 2.12 (30 min).
Taken in the same sequence, the figures for CAGQPRRSRDAGNASASA [FS-430] were 8.53 (active), 9.91 (active) and 6.63 (active).
For the sequence CASWLRDIWDAGNASASA [HC1148], the “furin cleavage Z-score” value reads like this: (7.5 min) -1.29 (inactive); (15 min) -0.331 (inactive); (30 min) 0.22 (inactive).
Taken in the same sequence, the figures for CANHLTPLRDAGNASASA [HC636] were -0.625 (inactive), -0.983 (inactive) and -0.425 (inactive).
As for CAPWQRVDRDAGNASASA [FS-843], the “furin cleavage Z-score” value runs as follows: (7.5 min) -0.541 (inactive); (15 min) 0.153 (inactive); (30 min) -0.511 (inactive).
Taken in the same sequence, the figures for CAASCRPLTDAGNASASA [HC389] were -0.403 (inactive), -0.436 (inactive) and 0.514 (inactive).
Taken in the same sequence, the figures for CAPPPRRTRDAGNASASA [FS-840] were 7.22 (active), 7.26 (active) and 5.47 (active).
Taken in the same sequence, the figures for CAVYCCSMSYAGNASASA [HC2009] were -0.694 (inactive), -1.09 (inactive) and -1.22 (inactive).
Turning to CATTPCSGSQAGNASASA [HC1942], the “furin cleavage Z-score” value reads like this: (7.5 min) -0.135 (inactive); (15 min) -0.54 (inactive); (30 min) -2.05 (inactive).
Taken in the same sequence, the figures for CADRRRRRRDAGNASASA [FS-647] were 7.06 (active), 7.21 (active) and 4.92 (active).
Consider CASRMREDRDAGNASASA [FS-871], for which the “furin cleavage Z-score” value (7.5 min) is -0.996 (inactive), the “furin cleavage Z-score” value (15 min) is -0.456 (inactive) and the “furin cleavage Z-score” value (30 min) is 1.09.
For the sequence CAFQRRRRRDAGNASASA [FS-906], the “furin cleavage Z-score” value by setting is: (7.5 min) 11.2 (active); (15 min) 12 (active); (30 min) 8.45 (active).
Taken in the same sequence, the figures for CAFQRRMAGMAGNASASA [FS-1671] were -0.225 (inactive), -0.266 (inactive) and 0.306 (inactive).
Taken in the same sequence, the figures for CARHIRRRRDAGNASASA [FS-1158] were 10.5 (active), 10.7 (active) and 6.88 (active).
Taken in the same sequence, the figures for CARHIRLVLKAGNASASA [FS-2937] were -1.39 (inactive), -0.583 (inactive) and -0.338 (inactive).
Regarding CALTRRMRRDAGNASASA [FS-177], the “furin cleavage Z-score” value is, setting by setting: (7.5 min) 14 (active); (15 min) 14.8 (active); (30 min) 9.72 (active).
Taken in the same sequence, the figures for CAMCTTPCSGAGNASASA [HC1946] were 0.117 (inactive), 1.58 and 0.427 (inactive).
Taken in the same sequence, the figures for CAEVPCHRVSAGNASASA [HC2390] were 2.12, 0.773 (inactive) and 2.
With CAEPTTPCSGAGNASASA [HC1979], the “furin cleavage Z-score” value reads like this: (7.5 min) -1.55 (inactive); (15 min) -0.645 (inactive); (30 min) -0.627 (inactive).
Taken in the same sequence, the figures for CAWTTQGCNCAGNASASA [HC310] were 0.795 (inactive), -2.96 (inactive) and -0.152 (inactive).
Taken in the same sequence, the figures for CAWEMEECSQAGNASASA [HC1788] were 1.14, 0.864 (inactive) and -0.48 (inactive).
Regarding CATRGERCDLAGNASASA [HC484], the “furin cleavage Z-score” value (7.5 min) was -0.0552 (inactive), the “furin cleavage Z-score” value (15 min) came out at 1.25 and the “furin cleavage Z-score” value (30 min) was found to be 1.03.
Regarding CAEHVVCCSMAGNASASA [HC2135], the “furin cleavage Z-score” value was 0.471 (inactive) (7.5 min), -0.688 (inactive) (15 min) and 1.47 (30 min).
Taken in the same sequence, the figures for CAVVCCSMSTAGNASASA [HC2098] were 0.887 (inactive), -0.156 (inactive) and 0.445 (inactive).
Taken in the same sequence, the figures for CAWAHNGLRDAGNASASA [HC640] were 0.594 (inactive), 0.97 (inactive) and -0.0784 (inactive).
With CATTDRRRRDAGNASASA [FS-101], the “furin cleavage Z-score” value reads like this: (7.5 min) 9.9 (active); (15 min) 8.9 (active); (30 min) 5.67 (active).
Taken in the same sequence, the figures for CAYGCRRRRDAGNASASA [FS-737] were 9.65 (active), 10.6 (active) and 8.47 (active).
Taken in the same sequence, the figures for CAGRPRSRKIAGNASASA [FS-657] were -0.514 (inactive), -1.38 (inactive) and 0.291 (inactive).
Taken in the same sequence, the figures for CALAFRRRRDAGNASASA [FS-346] were 7.62 (active), 8.27 (active) and 6.14 (active).
Turning to CAGRPRRRRDAGNASASA [FS-432], the “furin cleavage Z-score” value is, setting by setting: (7.5 min) 11.8 (active); (15 min) 13.5 (active); (30 min) 9.18 (active).
Taken in the same sequence, the figures for CAEVPCHRPCAGNASASA [HC2420] were 0.0318 (inactive), 0.651 (inactive) and 0.47 (inactive).
Taken in the same sequence, the figures for CAIMFAPTLWAGNASASA [HC1577] were -1.61 (inactive), -2.05 (inactive) and 0.617 (inactive).
Taken in the same sequence, the figures for CASPVFTDNSAGNASASA [HC764] were -0.427 (inactive), 0.197 (inactive) and -1.76 (inactive).
As for CAAWDMMMNWAGNASASA [HC320], the “furin cleavage Z-score” value (7.5 min) was 1.05, the “furin cleavage Z-score” value (15 min) was 0.73 (inactive) and the “furin cleavage Z-score” value (30 min) was -0.468 (inactive).
Taken in the same sequence, the figures for CAPEECSQHLAGNASASA [HC1679] were 1.99, 1.43 and 0.965 (inactive).
Taken in the same sequence, the figures for CAGEIPFYGKAGNASASA [HC846] were 1.57, -1.54 (inactive) and -0.341 (inactive).
Taken in the same sequence, the figures for CAIEANLLWRAGNASASA [HC1274] were 0.45 (inactive), 0.419 (inactive) and 0.862 (inactive).
